Only some compounds are listed: those with a hit (about 0.54% of all), similar ones and a draw of the others.
Rtt109 Vps75 – inhibitors of C. albicans Rtt109/Vps75 HAT, primary screen, biochemical, ThioGlo CoA-SH fluorescence, plate reader | Histone acetyltransferase RTT109 (Candida albicans (strain SC5314 / ATCC MYA-2876)), … | purified Rtt109/Vps75, 4 h | inhibition, % at 34.9 µM | 330,000 compounds, 0.16% hits;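 active means inhibition of at least 50% in every replicate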
PvdQ inh – P. aeruginosa PvdQ acylase inhibitors, primary screen, biochemical, fluorescence, plate reader and imaging, single point. inhibition, % at 10 µM. purified PvdQ acylase. 340,000 compounds, 0.063% hits. AID 488965, 2010; in the data active means inhibition above about 30%, passing the limit was not always enough;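 further: 0% = vehicle neutral wells and 100% = reference inhibitor wells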
Efflux pump inh – inhibitors of Candida efflux pumps in yeast, primary screen, S. cerevisiae, Nile Red, multiplex; S. cerevisiae Candida pump triplex; inhibition, % at 10 µM; 330,000 compounds, 0.44% hits;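 active means plate passing quality check with inhibition over a set limit, or well fluorescence over plate mean plus 4 SD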;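 further: Nile Red retained in pooled yeast measured as flow cytometry median fluorescence; 0% = buffer negative control and 100% = Enniatin B positive control; higher means more Nile Red kept so more efflux inhibition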
ERp5 inh – inhibitors of ERp5-driven insulin aggregation, primary screen, biochemical, turbidity, absorbance 650 nm, single point; 90 min; Protein disulfide-isomerase A6 (Homo sapiens), Q15084; inhibition, % at 9.99 µM; AID 651711, 2012; 350,000 compounds, 0.05% hits;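 active means mean replicate inhibition above about 25%, with every replicate also reaching it, limit read from the data, passing the limit was not always enough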
Target sequence (Q15084 whole entry, looked up): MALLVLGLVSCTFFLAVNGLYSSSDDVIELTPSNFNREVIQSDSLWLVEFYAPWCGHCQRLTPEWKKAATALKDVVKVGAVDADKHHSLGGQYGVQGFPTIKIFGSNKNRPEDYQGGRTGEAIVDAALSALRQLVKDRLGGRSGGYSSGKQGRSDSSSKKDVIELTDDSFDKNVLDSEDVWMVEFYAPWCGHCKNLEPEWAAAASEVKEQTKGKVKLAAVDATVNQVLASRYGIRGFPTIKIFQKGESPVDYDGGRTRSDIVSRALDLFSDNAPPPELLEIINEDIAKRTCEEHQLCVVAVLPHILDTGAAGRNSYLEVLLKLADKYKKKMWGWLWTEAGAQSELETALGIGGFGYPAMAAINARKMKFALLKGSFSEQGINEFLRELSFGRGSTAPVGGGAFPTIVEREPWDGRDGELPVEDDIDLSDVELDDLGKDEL
PDI turbidity – inhibitors of human PDI, primary screen, biochemical, turbidity, single point, plate reader. Protein disulfide-isomerase (Homo sapiens), P07237. PDI insulin aggregation turbidity, A650, 90 min. inhibition, % at 10 µM. 350,000 compounds, 0.052% hits;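 active means mean inhibition across replicates of 30% or more, whatever share of single replicates reach that level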
Yeast cmpd fluor – compound fluorescence in yeast efflux pump counter-screen | 1,700 compounds, 4% hits | shares compounds with Efflux pump inh | fluorescence ratio to DMSO, % at 10 µM | S. cerevisiae AD/pABC3, flow cytometry;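 active means fluorescence ratio to DMSO above its plate's cutoff, the plate mean ratio plus 5 SD, cut at about 210% in these data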;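 further: unstained yeast with no Nile Red so the signal is compound autofluorescence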
CaMdr1 efflux inh – inhibitors of Candida albicans Mdr1 efflux, confirmation, flow cytometry, singleplex, Cherry Pick1 set | shares compounds with Efflux pump inh | S. cerevisiae AD/CaMDR1, Nile Red efflux | inhibition, % at 10 µM | 1,700 compounds, 1% hits | AID 588518, 2011; in the data active means inhibition above about 26%;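 further: 0% = DMSO vehicle and 100% = reference inhibitor; higher means more Nile Red retained so more efflux inhibition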
CaCdr2 efflux inh – inhibitors of Candida albicans Cdr2 efflux pump, confirmation, S. cerevisiae AD/CaCDR2, flow cytometry, cherry pick 1, singleplex; Nile Red retention ratio vs DMSO, % at 10 µM; 1,700 compounds, 4% hits; Nile Red retention; shares compounds with Efflux pump inh; in the data active means Nile Red retention ratio vs DMSO above about 190%;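 further: higher ratio means more blocking of Cdr2 efflux of the dye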
Cdr1 pump inh – inhibitors of Candida albicans Cdr1 efflux pump, confirmation, S. cerevisiae AD/CaCDR1, flow cytometry, cherry pick 1, singleplex | AID 588522, 2011 | inhibition, % at 10 µM | Nile Red efflux | shares compounds with Efflux pump inh | 1,700 compounds, 1% hits;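 active means inhibition above the screen-wide mean plus twice its standard deviation, cut at about 32% in these data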
* hit, by the source's call; u = inconclusive; x = not tested or not shown.

SMILES	Rtt109 Vps75	PvdQ inh	Efflux pump inh	ERp5 inh	PDI turbidity	Yeast cmpd fluor	CaMdr1 efflux inh	CaCdr2 efflux inh	Cdr1 pump inh
O=C(C[n+]1cc(-c2ccc(Cl)c(Cl)c2)n2c1CCC2)OCc1ccccc1	2	-10	6.4*	3	1	112	0	95	0
CCCCN1C(=S)NC[C@@H]1Cc1cccc2ccccc12	-19	-9	0	-2	-2	92	0	95	0
CC(=O)OCCCNc1cc(Sc2ccc(C)cc2)c2nonc2c1[N+](=O)[O-]	-3	-1	13*	x	-10	88	0	103	1
Cc1ccccc1OCCNc1cc(N2CCN(CCO)CC2)ccc1[N+](=O)[O-]	17	-8	19*	x	-12	107	0	95	0
COc1cc2sc(-c3ccccc3OC)c(-c3ccc(OCCN4CCOCC4)cc3)c2cc1OC	0	-9	1	x	3	109	0	104	0
Clc1ccc(SCc2cc(N3CCOCC3)nc(-c3ccccn3)n2)cc1	x	11	0	-9	5	x	x	x	x
COCCNC(=O)C[C@@H]1CC[C@H]2[C@H](COc3ccc(NC(=O)c4cnccn4)cc3C(=O)N2C)O1	x	x	x	-1	x	x	x	x	x
COc1ccc(CNC(=O)C(=O)NCC2OCCN2S(=O)(=O)c2ccccc2)cc1 (stereo not given)	-2	-11	-1	-2	-6	102	1	100	0
Cc1noc(C)c1COc1ccccc1C(=O)N1CCN(c2cccc(C(F)(F)F)c2)CC1	14	-15	1.1*	1	14	112	0	110	0
CO[C@@H]1CN(C)C(=O)c2cc(NC(=O)NC3CCCCC3)ccc2OC[C@H](C)NC[C@@H]1C	x	x	x	2	x	x	x	x	x
COc1cc2c(cc1OC)CN(C(=S)Nc1ccc(Cl)cc1)CC2	2	6	0	3	2	x	x	x	x
COc1cccc(NC(=S)N2CCc3cc(OC)c(OC)cc3C2)c1	-4	-13	0	2	-4	84	0	100	0
CSCc1ccc(C(=O)NCCSc2ccc(Br)cc2)cc1	1	-6	7.4*	-19	3	93	0	87	0
COc1ccc(C#Cc2ccc3c(c2)[C@H]2[C@H](CCN2Cc2ccncc2)[C@@H](CO)N3)cc1	x	x	x	0	x	x	x	x	x
Cc1ccc(-n2c(Cc3cccs3)nnc2SCC(=O)Nc2ccc(F)c(F)c2)cc1	12	-1	0	0	12	100	0	95	0
O=C(O)c1cccc(Nc2ccncc2[N+](=O)[O-])c1	-6	-12	1.2*	-1	0	95	0	112	0
CC(=O)C1=C(O)C(=O)N(CCc2c[nH]c3ccccc23)C1c1cccc(O)c1 (stereo not given)	16	1	0	x	u	x	x	x	x
CCn1c(/C=C/c2ccc(O)c(O)c2)nc2ccccc2c1=O	-2	4	1.0*	0	21	144	2	105	2
CCn1cc(/C=C/c2cc[n+](C)cc2)c2ccccc21	-11	-6	5.0*	9	2	726*	3	112	3
CCC1=C(c2cc(OC)c(OC)c(OC)c2)C2(CCCC2)C(=O)O1	-7	-3	0.8*	6	-5	113	0	108	0
Cc1ccc(C2=NN(CC(=O)NCc3ccccn3)C(=O)CC2)cc1	-2	-1	7.6*	-8	-17	92	0	91	0
CN(C)N1C(N)=C(C#N)C(c2ccc3c(c2)OCO3)C2=C1CCCC2=O (stereo not given)	-1	-11	2.3*	2	2	100	0	92	0
COc1ccc(C(=O)N/N=C/c2ccc(OC)c(COc3ccccc3)c2)cc1	4	7	0	18	3	x	x	x	x
CC[n+]1c(/C=C/C=C/N(C(C)=O)c2ccccc2)sc2ccccc21	11	-3	1.3*	x	8	309*	2	125	1
O=C(O)c1cc(C(=O)O)cc(-c2ccc(/C=c3/sc4nc5ccccc5n4c3=O)o2)c1	0	-15	x	x	x	x	x	x	x
SMILES	Rtt109 Vps75	PvdQ inh	Efflux pump inh	ERp5 inh	PDI turbidity	Yeast cmpd fluor	CaMdr1 efflux inh	CaCdr2 efflux inh	Cdr1 pump inh
CC1Oc2ccccc2N(CC(=O)Nc2ccc3c(c2)OCCO3)C1=O (stereo not given)	4	-1	0	x	-5	x	x	x	x
CCOc1ccc(CCNC(=O)Cc2ccc(NC3=NC4CS(=O)(=O)CC4S3)cc2)cc1 (stereo not given)	9	4	0.4*	-9	x	88	0	90	0
COC(=O)Cn1c(CN2CCOCC2)nc2c1c(=O)[nH]c(=O)n2C	-8	-1	1.2*	-2	3	108	0	104	0
Cc1cccc(NC(=O)CNC(=O)c2ccc3c(c2)OCO3)n1	-4	-4	0	-2	-5	x	x	x	x
O=C(C[C@H]1CC[C@H]2[C@@H](COC[C@H](O)CN2C(=O)Nc2ccc(C(F)(F)F)cc2)O1)NC1Cc2ccccc2C1	x	x	x	0	x	x	x	x	x
C[C@H]1O[C@@H](O[C@H]2CC[C@@]3(C)C(CC[C@]4(C)C3C=CC3=C5CC(C)(C)CC[C@]5(CO)[C@H](O)C[C@]34C)[C@]2(C)CO)[C@H](O)[C@@H](O[C@@H]2O[C@H](CO)[C@@H](O)[C@H](O)[C@H]2O)[C@H]1O (stereo not given in full)	15	-20	1.7*	-7	5	109	0	112	0
N/C(=N\OC(=O)Cc1cccs1)c1ccc(Cl)cc1	1	-18	0	3	3	105	0	97	0
C[C@H]1CN([C@@H](C)CO)C(=O)c2cc(NC(=O)Cn3cnnn3)ccc2O[C@H]1CN(C)Cc1ccc(Cl)c(Cl)c1	x	x	x	2	x	x	x	x	x
Cc1c(NC(=O)CSc2ccccn2)c(=O)n(-c2ccccc2)n1C	x	-5	0	x	-3	x	x	x	x
Cc1c(NC(=O)CSc2ncnc3ccccc23)c(=O)n(-c2ccccc2)n1C	11	8	1.0*	-1	-8	95	0	91	0
Oc1ccc(NC(=S)Nc2ccc(F)cc2)cc1	-1	-12	0	2	0	x	x	x	x
